# Measurements as given in the supplement of paper PMC10338343.
# ± gives the standard deviation.
# How the values were obtained:
# [1] = system: MILI (PIWIL2) piRISC loaded with piRNA #1 (26 nt); assay: pre-steady-state target cleavage rate (min^-1); guide: piRNA #1 5'p-UGAGGUAGUAGGUUGUAUAGUAUCCA; higher = faster piRNA-guided slicing of the target; settings: auxiliary factor: 500 nM mouse GTSF1;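 also: 1 nM active piRISC with 0.1 nM target library at 33 °C single turnover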
# Outline: (§1)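 In HEPES–potassium acetate buffer at 33 °C, […] transcribed, DNA-blocked target RNA library was mixed with 1 nM active affinity-purified piRISC carrying one synthetic guide, with or without 500 nM GTSF1 partner protein, for 0–8 or 0–960 min. Uncleaved targets were sequenced and normalised to depth and to weakly complementary targets; three trials were pooled and k3 was capped at 0.0001 min^-1. The pre-steady-state cleavage rate followed from a burst-and-steady-state fit.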
# [2] = system: EfPiwi piRISC loaded with piRNA #1 (26 nt); assay: pre-steady-state target cleavage rate (min^-1); auxiliary factor: 500 nM Ephydatia muelleri Gtsf1; guide: piRNA #1 5'p-UGAGGUAGUAGGUUGUAUAGUAUCCA; MIWI and MILI are mouse PIWI proteins and EfPiwi is from a freshwater sponge; tags in brackets are library labels; higher = faster piRNA-guided slicing of the target
# Outline: as §1
Sequence,pre-steady-state target cleavage rate [1],pre-steady-state target cleavage rate [2]
GGAGUGGAUAACUAUACAACCUACUACCUCA,0.0667 ± 0.0071,0.0101 ± 0.0044
GGAGACCAUACUAUACAACCUACACCUCA,0.00885 ± 0.0037,0.00776 ± 0.0044
GGAGACCUUACUAUACAACCUACUACCUCU [g2:g22:cont:t1U],0.177 ± 0.017,1.04 ± 0.39
GGAGUGGAUAGUAUACAACCUACUAGCUCA,0.00679 ± 0.003,0.00291 ± 0.0018
GGAGAGGAUACUAUACAACCUACUACGAGA,0.00764 ± 0.0034,0.00374 ± 0.0018
GGAGACGAUACUAUAGAACCUACUACGUCA,0.0644 ± 0.013,0.002 ± 0.0014
GGAGACCAUAGUAAACAACCUACUACCUCA,0.0682 ± 0.009,0.00482 ± 0.0034
GGAGACGAUACUAUUACAACCUACUACCUCA,0.172 ± 0.011,0.0508 ± 0.019
GGAGAGGAUACAAAACAACCUACUACCUCA,0.128 ± 0.013,0.00656 ± 0.0047
GGAGACGAUACUAUACCACCUACUACCUCA,0.168 ± 0.015,0.0106 ± 0.0037
GGAGACCAUACUAUACAACGUAGUACCUCA,0.0119 ± 0.0033,0.00264 ± 0.0023
GGAGACCAUACUAUACAACCUACCACCUCA,0.0975 ± 0.015,0.00474 ± 0.0033
GGAGUGGAUACUAUACAACCUACAACCUCA,0.0801 ± 0.011,0.00468 ± 0.0018
GGAGACGAUACUAUUCAACCUACUACCUCA,0.202 ± 0.013,0.00923 ± 0.0038
GGAGAGGAUACUUUACAACCUUCUACCUCA,0.00789 ± 0.002,0.0032 ± 0.0028
GGAGACGAUACUAUACAUCGUACUACCUCA,0.0496 ± 0.0064,0.00254 ± 0.0012
GGAGUGGAUACAAUACAACCAACUACCUCA,0.00919 ± 0.0019,0.00289 ± 0.0015
GGAGACCAUUACUAUACAACCUACUACCUCA,0.137 ± 0.012,0.148 ± 0.044
GGAGACCUAUCUAUACAACCUACUACCUUA,0.103 ± 0.015,0.0739 ± 0.027
GGAGUGGAUACUAUACUACCUACUACGUCA,0.0586 ± 0.0078,0.00245 ± 0.0017
